Results filed as inconclusive are left out. The source made the active and inactive calls. Unless noted, the call rests on the fitted dose curve; in most records, active means well fitted curve in the direction sought with a large enough effect in the repeat runs; inconclusive means weak or mixed curves; inactive means no such curve, though single readings can be large; an effect the other way counts as inactive or inconclusive.
How the values were obtained:
[1] = target: Estrogen receptor beta (Homo sapiens) (UniProt Q92731); assay: qHTS assay to identify small molecule agonists of the estrogen receptor beta (ER-beta) signaling pathway (AID 1259377; active means well fitted activation curve with a large enough effect in the signal ratio in the repeat runs, not every such curve was filed as active; the % refers to the signal ratio)
Sequence of Estrogen receptor beta (Homo sapiens) (Q92731 whole entry, looked up): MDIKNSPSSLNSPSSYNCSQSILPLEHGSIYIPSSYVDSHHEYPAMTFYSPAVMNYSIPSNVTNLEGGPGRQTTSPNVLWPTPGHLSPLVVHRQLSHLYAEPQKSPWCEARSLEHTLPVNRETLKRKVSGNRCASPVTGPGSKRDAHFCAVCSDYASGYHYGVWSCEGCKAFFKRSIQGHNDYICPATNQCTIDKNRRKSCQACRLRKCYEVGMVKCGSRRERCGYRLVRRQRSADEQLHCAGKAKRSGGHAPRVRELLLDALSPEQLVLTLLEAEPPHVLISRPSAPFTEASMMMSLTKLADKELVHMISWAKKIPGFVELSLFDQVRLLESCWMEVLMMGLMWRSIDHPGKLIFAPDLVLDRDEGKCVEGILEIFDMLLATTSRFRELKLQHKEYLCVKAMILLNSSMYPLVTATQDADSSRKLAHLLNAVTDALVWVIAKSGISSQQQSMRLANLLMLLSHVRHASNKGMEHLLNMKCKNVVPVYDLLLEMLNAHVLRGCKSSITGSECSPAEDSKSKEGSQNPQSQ
In short: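 ER-beta-UAS-bla HEK293T cells in medium with 2% charcoal-stripped FBS were exposed to compounds for 16 h at 37C. Beta-lactamase reporter activity was read as fluorescence after 2 h with LiveBLAzer B/G FRET substrate at room temperature.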

[2] = target: Estrogen receptor beta (Homo sapiens) (UniProt Q92731); assay: qHTS assay to identify small molecule antagonists of the estrogen receptor beta (ER-beta) signaling pathway (AID 1259378; active means well fitted inhibition curve with a large enough effect in the signal ratio in the repeat runs, not every such curve was filed as active; the % refers to the signal ratio; further: potency means the concentration at half of the fitted maximal effect)
In short: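 Antagonist mode: compounds added to beta-lactamase reporter HEK293T ER-beta-UAS cells stimulated with E2 (1nM final), 16 hr at 37C. LiveBLAzer B/G FRET substrate, 2 hours room temperature, fluorescence read-out.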

[3] = qHTS assay to identify small molecule agonists of the androgen receptor (AR) signaling pathway in the presence of an antagonist - cell viability counter screen (AID 1259379); further: nearly all actives have a fitted effect of over 25% in size; further: potency means the concentration at half of the fitted maximal effect
In short: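 Cells: MDA-kb2 (MMTV-luc, AR and GR elements), 3,000/well, 5 hr settle. Added: nilutamide 3.0uM final, then compounds (15 conc.). Incubation: 16 hr, 37C, no CO2. Read-out: CellTiter-Fluor, 1 hr, fluorescence.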

[4] = qHTS assay to identify small molecule agonists of the estrogen receptor beta (ER-beta) signaling pathway - cell viability counter screen (AID 1259380); further: nearly all actives have a fitted effect of over 30% in size
In short: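 HEK293T ER-beta-UAS-bla; 2% CS-FBS; 6 hr pre-plate, 16 hr cpd at 37C/5% CO2; LiveBLAzer read first, then CellTiter-Glo 30 min RT, luminescence.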

[5] = qHTS assay to identify small molecule antagonists of the estrogen receptor beta (ER-beta) signaling pathway - cell viability counter screen (AID 1259382);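 further: HEK293T cells carrying ER-beta-UAS-bla reporter stimulated with estradiol; series mostly up to about 92 µM; nearly all actives have a fitted effect of over 55% in size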
In short: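 Cells: ER-beta-UAS-bla HEK293T, 2,000/well, 2% CS-FBS, 6 hr settle. Cpd + E2 (1nM final), 16 hr, 37C/5% CO2. Bla FRET substrate 2 hr RT, then CellTiter-Glo 30 min RT, luminescence.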

[6] = target: Estrogen receptor (Homo sapiens) (UniProt P03372); assay: qHTS assay to identify small molecule agonists of the estrogen receptor alpha (ER-alpha) signaling pathway in the presence of an antagonist (AID 1259383; calls by dose curve; further: top concentration of the series differs between compounds; nearly all actives have a fitted effect of over 15% in size)
Sequence of Estrogen receptor (Homo sapiens) (P03372 whole entry, looked up): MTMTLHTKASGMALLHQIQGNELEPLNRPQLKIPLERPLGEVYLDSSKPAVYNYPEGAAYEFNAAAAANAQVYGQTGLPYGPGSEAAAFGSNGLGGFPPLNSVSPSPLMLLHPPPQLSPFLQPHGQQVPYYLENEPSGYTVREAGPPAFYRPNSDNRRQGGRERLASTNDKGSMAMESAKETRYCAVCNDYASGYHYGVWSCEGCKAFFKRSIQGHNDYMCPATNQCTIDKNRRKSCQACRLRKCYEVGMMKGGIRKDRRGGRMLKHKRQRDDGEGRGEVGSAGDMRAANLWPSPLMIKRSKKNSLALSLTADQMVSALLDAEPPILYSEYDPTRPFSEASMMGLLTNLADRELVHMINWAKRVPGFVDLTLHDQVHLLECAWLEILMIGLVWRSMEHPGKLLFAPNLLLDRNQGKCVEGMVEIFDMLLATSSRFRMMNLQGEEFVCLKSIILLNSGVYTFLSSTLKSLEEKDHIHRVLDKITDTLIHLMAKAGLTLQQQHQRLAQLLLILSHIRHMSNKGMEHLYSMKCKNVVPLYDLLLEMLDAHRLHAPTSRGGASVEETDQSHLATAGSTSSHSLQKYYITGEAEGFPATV
In short: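 VM7Luc4E2, endog. ER-alpha + 4×ERE-luc; charcoal-stripped FBS, phenol red-free, 5 d; 24hr plating; +10.0nM ICI-182,780 (final); cpds 15 conc, 22hr, 37C/5% CO2; ONE-Glo luminescence.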

[7] = qHTS assay to identify small molecule agonists or antagonists of the thyroid stimulating hormone receptor (TSHR) signaling pathway - wild type cell line counter screen (AID 1259384; calls by dose curve)
In short: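 Counter screen in untransfected Hek293: compounds (15-point titration, triplicate) plus phosphodiesterase inhibitor Ro20-1724 added after 18 h plating; 30 min RT. Intracellular cAMP via competitive d2/cryptate immunoassay, 1 h incubation.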

[8] = qHTS assay to identify small molecule agonists of the estrogen receptor alpha (ER-alpha) signaling pathway in the presence of an antagonist - cell viability counter screen (AID 1259386);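 further: cells exposed to compounds for 22 h at 37 °C before the viability read; nearly all actives have a fitted effect of over 30% in size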; further: potency means the concentration at half of the fitted maximal effect
In short: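 VM7Luc4E2, stripped-serum pre-culture 5 d; 24hr plating; +ICI-182,780 10.0nM final; cpds 15 conc, 22hr, 37C/5% CO2; CellTiter-Fluor added at 21hr, fluorescence 1hr later.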

[9] = target: Progesterone receptor (Homo sapiens) (UniProt P06401); assay: qHTS assay to identify small molecule agonists of the progesterone receptor (PR) signaling pathway (AID 1346784; calls by dose curve; further: nearly all actives have a fitted effect of over 30% in size)
Sequence of Progesterone receptor (Homo sapiens) (P06401 whole entry, looked up): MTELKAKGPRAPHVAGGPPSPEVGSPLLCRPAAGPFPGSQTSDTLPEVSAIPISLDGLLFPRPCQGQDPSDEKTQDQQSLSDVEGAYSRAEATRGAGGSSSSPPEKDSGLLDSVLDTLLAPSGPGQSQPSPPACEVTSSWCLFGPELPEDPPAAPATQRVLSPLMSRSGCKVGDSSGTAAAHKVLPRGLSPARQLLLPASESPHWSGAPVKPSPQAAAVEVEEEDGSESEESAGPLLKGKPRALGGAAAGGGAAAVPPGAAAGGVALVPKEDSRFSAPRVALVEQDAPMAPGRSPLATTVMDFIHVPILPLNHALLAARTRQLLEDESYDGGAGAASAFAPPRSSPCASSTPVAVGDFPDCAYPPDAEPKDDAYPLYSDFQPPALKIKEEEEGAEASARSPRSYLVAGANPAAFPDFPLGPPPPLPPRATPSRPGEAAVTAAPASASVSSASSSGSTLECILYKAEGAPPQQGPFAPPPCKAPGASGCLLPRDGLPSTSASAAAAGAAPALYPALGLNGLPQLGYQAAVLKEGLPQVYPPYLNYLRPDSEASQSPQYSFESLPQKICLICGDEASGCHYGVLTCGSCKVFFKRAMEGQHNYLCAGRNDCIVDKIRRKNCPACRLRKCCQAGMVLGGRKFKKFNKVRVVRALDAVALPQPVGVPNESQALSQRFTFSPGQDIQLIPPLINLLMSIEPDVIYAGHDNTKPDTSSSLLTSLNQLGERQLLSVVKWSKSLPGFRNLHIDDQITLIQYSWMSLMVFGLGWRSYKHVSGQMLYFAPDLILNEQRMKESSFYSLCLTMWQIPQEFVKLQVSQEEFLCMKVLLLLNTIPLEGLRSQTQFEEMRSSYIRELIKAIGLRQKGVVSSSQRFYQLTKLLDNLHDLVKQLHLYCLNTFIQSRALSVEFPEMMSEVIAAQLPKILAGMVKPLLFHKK
In short: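 PR-UAS-bla HEK 293T cells (beta-lactamase reporter under UAS) in 2% charcoal-stripped FBS, dosed with 23 nL compound after 6 hr, incubated 16hr at 37C. LiveBLAzer B/G FRET substrate added, fluorescence read after 2 hours.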

[10] = target: Progesterone receptor (Homo sapiens) (UniProt P06401); assay: qHTS assay to identify small molecule antagonists of the progesterone receptor (PR) signaling pathway (AID 1346795; active means well fitted inhibition curve with a large enough effect in the signal ratio in the repeat runs, not every such curve was filed as active; the % refers to the signal ratio)
In short: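 PR-UAS-bla HEK293T cells with beta-lactamase reporter under UAS control, in 2% charcoal-stripped FBS, treated with compounds plus 1 nM promegestone (R5020, final) for 16 hr at 37C. Read-out: FRET beta-lactamase substrate fluorescence after 2 hr at room temperature.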

[11] = qHTS assay to identify small molecule antagonists of the progesterone receptor (PR) signaling pathway - cell viability counter screen (AID 1346798); further: series mostly up to about 92 µM; nearly all actives have a fitted effect of over 50% in size
In short: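 PR-UAS-bla HEK293T cells, 3,000/well in 2% charcoal-stripped FBS medium, dosed with compounds plus R5020 agonist and incubated 16 h at 37C. Viability then measured in the same wells by CellTiter-Glo luminescence after 30 min at RT.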

[12] = qHTS assay to identify small molecule agonists of the progesterone receptor (PR) signaling pathway - cell viability counter screen (AID 1346799; calls by dose curve; further: nearly all actives have a fitted effect of over 45% in size; further: potency means the concentration at half of the fitted maximal effect)
In short: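 Counter screen in the PR-UAS-bla HEK293T wells (2% charcoal-stripped FBS, 16 h compound exposure at 37 C) after the bla read. CellTiter-Glo added, 30 min at room temperature, luminescence read as cell viability.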

[13] = qHTS assay to identify small molecule agonists of the TGF-beta/Smad signaling pathway - cell viability counter screen (AID 1346829); further: top concentration of the series differs between compounds; nearly all actives have a fitted effect of over 45% in size
In short: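 Tox21 qHTS format: SBE-bla HEK 293T cells treated with DMSO-dissolved compounds for 5 hr; CellTiter-Glo luminescence after 30 min at room temperature.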

[14] = target: Thyrotropin-releasing hormone receptor (Homo sapiens) (UniProt P34981); assay: qHTS assay to identify small molecule antagonists of the thyrotropin-releasing hormone receptor (TRHR) signaling pathway (AID 1346877; active means well fitted inhibition curve with a large enough effect in the repeat runs, not every such curve was filed as active; further: series mostly up to about 51 µM)
Sequence of Thyrotropin-releasing hormone receptor (Homo sapiens) (P34981 whole entry, looked up): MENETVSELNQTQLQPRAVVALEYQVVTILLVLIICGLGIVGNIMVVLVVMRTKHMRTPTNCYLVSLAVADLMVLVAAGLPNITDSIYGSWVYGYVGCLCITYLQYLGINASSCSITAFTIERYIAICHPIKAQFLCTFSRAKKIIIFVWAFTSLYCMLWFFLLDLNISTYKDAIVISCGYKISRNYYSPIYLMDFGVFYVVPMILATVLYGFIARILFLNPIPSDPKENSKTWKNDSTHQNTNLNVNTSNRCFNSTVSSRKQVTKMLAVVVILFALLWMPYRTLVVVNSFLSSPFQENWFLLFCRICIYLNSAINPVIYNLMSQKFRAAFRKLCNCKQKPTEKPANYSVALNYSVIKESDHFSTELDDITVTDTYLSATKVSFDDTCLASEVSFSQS
In short: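 Intracellular calcium fluorescence, read kinetically every second over 3 min, reports TRH-evoked signalling in HEK293 cells carrying TRHR. Test compounds were added 5 min ahead of a 1 nM TRH challenge.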

[15] = target: Thyrotropin-releasing hormone receptor (Homo sapiens) (UniProt P34981); assay: qHTS assay to identify small molecule agonists of the thyrotropin-releasing hormone receptor (TRHR) signaling pathway (AID 1346891; calls by dose curve; further: series mostly up to about 58 µM)
In short: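 HEK293 cells expressing TRHR plated 18 h at 37 C/5% CO2, calcium dye-loaded 2 h at 37 C, then compound added (agonist mode); kinetic calcium fluorescence read 3 min at 1 s intervals; 15 concentrations in triplicate.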

[16] = target: Thyrotropin receptor (Homo sapiens) (UniProt P16473); assay: qHTS assay to identify small molecule antagonists of the thyroid stimulating hormone receptor (TSHR) signaling pathway (AID 1259385; calls by dose curve; further: nearly all actives have a fitted effect of over 20% in size)
Sequence of Thyrotropin receptor (Homo sapiens) (P16473 whole entry, looked up): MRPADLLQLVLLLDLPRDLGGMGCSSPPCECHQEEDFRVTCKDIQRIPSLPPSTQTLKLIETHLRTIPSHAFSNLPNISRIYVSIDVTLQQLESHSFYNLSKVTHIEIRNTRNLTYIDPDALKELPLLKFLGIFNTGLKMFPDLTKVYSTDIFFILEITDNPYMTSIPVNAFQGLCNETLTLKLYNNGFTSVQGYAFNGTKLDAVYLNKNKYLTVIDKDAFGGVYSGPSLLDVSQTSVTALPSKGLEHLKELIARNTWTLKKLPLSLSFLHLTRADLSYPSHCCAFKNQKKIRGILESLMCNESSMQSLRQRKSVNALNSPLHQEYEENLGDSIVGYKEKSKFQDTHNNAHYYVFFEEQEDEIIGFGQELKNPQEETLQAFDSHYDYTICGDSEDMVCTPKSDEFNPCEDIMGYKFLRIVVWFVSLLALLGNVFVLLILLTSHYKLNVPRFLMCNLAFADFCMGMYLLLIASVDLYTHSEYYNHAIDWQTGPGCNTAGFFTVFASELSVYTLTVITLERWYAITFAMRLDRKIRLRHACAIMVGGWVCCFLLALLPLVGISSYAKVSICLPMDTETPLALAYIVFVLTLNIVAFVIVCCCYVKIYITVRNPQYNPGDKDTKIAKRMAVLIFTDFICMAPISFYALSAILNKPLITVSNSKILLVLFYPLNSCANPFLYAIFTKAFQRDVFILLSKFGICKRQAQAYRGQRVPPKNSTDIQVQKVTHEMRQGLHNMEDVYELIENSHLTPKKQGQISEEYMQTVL
In short: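 Antagonist mode: compound-treated TSHR-expressing HEK293 cells were stimulated with 1.5 ng/mL TSH (final) in presence of Ro20-1724 for 30 min at RT. HTRF cAMP detection after 1 h; each compound tested at 15 concentrations, triplicate.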

[17] = qHTS assay to identify small molecule antagonists of the TGF-beta/Smad signaling pathway - cell viability counter screen (AID 1346824); further: nearly all actives have a fitted effect of over 50% in size
In short: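 Cytotoxicity counter-screen run in the same wells as the beta-lactamase Smad reporter read: CellTiter-Glo luminescence after 30 min at room temperature. HEK 293T SBE-bla cells had 5 hr compound exposure at 37 C with TGF-beta1 (0.25 ng/mL stock).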

[18] = qHTS assay to identify small molecule agonists of the TGF-beta/Smad signaling pathway (AID 1346859; active means well fitted activation curve with a large enough effect in the signal ratio in the repeat runs, not every such curve was filed as active; the % refers to the signal ratio; further: series mostly up to about 77 µM)
In short: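 SBE-bla HEK293T cells plated overnight, then compound exposure for 5 h at 37 C. Beta-lactamase reporter read with LiveBLAzer B/G FRET substrate after 2 h at room temperature, fluorescence at 405 nm excitation, 460/530 nm emission.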

[19] = qHTS assay to identify small molecule antagonists of the sonic hedgehog signaling (Shh) pathway (AID 1259369; calls by dose curve; further: nearly all actives have a fitted effect of over 45% in size)
In short: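 3T3Gli1-Luc, conditioned-medium-stimulated, 24hr cpd, 37C/5% CO2; Gli1-driven firefly Luc luminescence after 30min RT with luciferase reagent. Cells plated 4hr before cpd.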

Measured: Potency

CCCCCC(=O)OCCc1ccccc1
not listed: [16] | [17] | [18] | [19]
inactive: all other assays above

COCCOCC(OC)OC
not listed: [4] | [6] | [13] | [18] | [19]
inactive: all other assays above

CC(C)c1ccc2ncccc2c1
not listed: [4] | [7] | [10] | [14] | [15] | [16] | [19]
inactive: all other assays above

O=S(=O)(O)c1cc(O)c(O)c(S(=O)(=O)O)c1
not listed: [6] | [7] | [16] | [18] | [19]
inactive: all other assays above

NC(=O)N1c2ccccc2CC(=O)c2ccccc21
not listed: [6] | [14] | [15] | [19]
inactive: all other assays above

CC(C)C(=O)OC(=O)C(C)C
not listed: [6] | [14] | [15] | [16] | [19]
inactive: all other assays above

CCCCc1nc(Cl)c(CO)n1Cc1ccc(-c2ccccc2-c2nn[nH]n2)cc1
not listed: [6] | [7] | [13] | [14] | [15] | [16] | [19]
inactive: all other assays above

CCC(C)(CCCC(C)C)OC(C)=O (stereo unspecified)
not listed: [4] | [11] | [14] | [15] | [19]
inactive: all other assays above

CC(=O)c1ccc2ccccc2c1
not listed: [4] | [14] | [15] | [19]
inactive: all other assays above

CC(C)(N)C#N
not listed: [8] | [13] | [19]
inactive: all other assays above

CCOC(=O)C1=NOC(c2ccccc2)(c2ccccc2)C1
not listed: [11] | [19]
inactive: all other assays above

CC1=NN(c2cc(S(=O)(=O)O)ccc2Cl)C(=O)C1N=Nc1ccccc1 (stereo unspecified)
active: [3] 27.3 µM | [8] 27.3 µM
not listed: [4] | [9] | [16] | [19]
inactive: all other assays above

C[N+]12CCC(CC1)C(OC(=O)C(O)(c1ccccc1)c1ccccc1)C2 (stereo unspecified)
not listed: [1] | [2] | [3] | [6] | [18]
inactive: all other assays above

C1CCC2=NCCCN2CC1
not listed: [6] | [14] | [15] | [19]
inactive: all other assays above

Nc1ccccn1
inactive: [19] | [5] | [7] | [16] | [11] | [12] | [13] | [14] | [15]

CCN(Cc1ccccc1)c1ccccc1
active: [12] 67.8 µM
not listed: [2] | [3] | [4] | [9] | [11] | [16] | [19]
inactive: all other assays above

COC(=O)C1=C(C)NC(C)=C(C(=O)OC(C)C)C1c1cccc2nonc12 (stereo unspecified)
active: [2] 26.6 µM
inactive: [1] | [4] | [5] | [7] | [8] | [9] | [17] | [13] | [18]

CCN(CC#N)c1cccc(C)c1
inactive: [3] | [5] | [8] | [9] | [10] | [12] | [17] | [13]

— PubChem BioAssay (Tox21)
